Measurements from PubChem BioAssay (Tox21).
Records with an inconclusive call do not appear. Calls of active or inactive are those of the source. Unless noted, the call rests on the fitted dose curve; in most records, active means well fitted curve in the direction sought with a large enough effect in the repeat runs; inconclusive means weak or mixed curves; inactive means no such curve, though single readings can be large; an effect the other way counts as inactive or inconclusive.

Assays:
[1] = qHTS assay to identify small molecule antagonists of the glucocorticoid receptor (GR) signaling pathway - cell viability counter screen (AID 720693); further: nearly all actives have a fitted effect of over 55% in size
[2] = qHTS assay for identifying genotoxic compounds that show differential cytotoxicity against isogenic chicken DT40 cell lines with known DNA damage response pathways - wild type cell line (AID 743012); further: nearly all actives have a fitted effect of over 60% in size; further: potency means the concentration at half of the fitted maximal effect
Procedure, shortened: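 Viability by ATP luminescence (CellTiter-Glo, 30 min RT) after 40 h compound treatment at 37 C/5% CO2, using 300 parental DNA repair-proficient DT40 cells per well.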

[3] = qHTS assay for identifying genotoxic compounds that show differential cytotoxicity against isogenic chicken DT40 cell lines with known DNA damage response pathways - Rev3 mutant cell line (AID 743014); further: nearly all actives have a fitted effect of over 55% in size; further: potency means the concentration at half of the fitted maximal effect
[4] = qHTS assay to identify small molecule antagonists of the androgen receptor (AR) signaling pathway - cell viability counter screen (AID 743033; further: nearly all actives have a fitted effect of over 45% in size)
[5] = qHTS assay to identify small molecule antagonists of the androgen receptor (AR) signaling pathway using the MDA cell line - cell viability counter screen (AID 743041; further: nearly all actives have a fitted effect of over 45% in size; further: potency means the concentration at half of the fitted maximal effect)
Procedure, shortened: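 qHTS viability read-out; MDA-kb2 AR-luc; R1881-stimulated; 16 h exposure at 37C, 0% CO2; CellTiter-Fluor, 30 min; fluorescence intensity.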

[6] = qHTS assay for identifying genotoxic compounds that show differential cytotoxicity against isogenic chicken DT40 cell lines with known DNA damage response pathways - Rad54/Ku70 mutant cell line (AID 743015); further: nearly all actives have a fitted effect of over 60% in size; further: potency means the concentration at half of the fitted maximal effect
[7] = target: Androgen receptor (Homo sapiens) (UniProt P10275); test: qHTS assay to identify small molecule agonists of the androgen receptor (AR) signaling pathway using the MDA cell line (AID 743040; further: nearly all actives have a fitted effect of over 20% in size; further: potency means the concentration at half of the fitted maximal effect)
Procedure, shortened: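 Agonist activity is measured as luciferase luminescence in human MDA-kb2 cells whose MMTV reporter responds to both AR and GR. Compounds in DMSO incubate 16 h at 37C, 0% CO2, and ONE-Glo is read after 30 min.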

[8] = target: Androgen receptor (Homo sapiens) (UniProt P10275); test: qHTS assay to identify small molecule antagonists of the androgen receptor (AR) signaling pathway using the MDA cell line (AID 743042; further: nearly all actives have a fitted effect of over 55% in size)
Procedure, shortened: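 MDA-kb2 cells (human breast carcinoma, stably carrying an MMTV-luciferase reporter responsive to AR and GR) were plated at 3,000 cells/well and preincubated 5 hr at 37C, then given compound plus R1881 agonist for 16 h. ONE-Glo luminescence was read.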

[9] = target: Androgen receptor (Homo sapiens) (UniProt P10275); test: qHTS assay to identify small molecule antagonists of the androgen receptor (AR) signaling pathway (AID 743035; active means well fitted inhibition curve with a large enough effect in the signal ratio in the repeat runs, not every such curve was filed as active; the % refers to the signal ratio)
Procedure, shortened: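 Antagonist mode: AR-bla HEK293 cells co-treated with test compounds and agonist R1881 for 16 h at 37C, 5% CO2. Beta-lactamase activity read as FRET fluorescence after 2 h room-temperature substrate loading.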

[10] = target: Androgen receptor (Homo sapiens) (UniProt P10275); test: qHTS assay to identify small molecule agonists of the androgen receptor (AR) signaling pathway (AID 743036; active means well fitted activation curve with a large enough effect in the signal ratio in the repeat runs, with a control signal flat, not every such curve was filed as active; the % refers to the signal ratio)
Procedure, shortened: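 Reporter line: GeneBLAzer AR-UAS-bla-GripTite (HEK293). Steps: plate cells, 4 h rest, add compounds, 16 h at 37C, add LiveBLAzer B/G substrate, 2 h at RT, read fluorescence.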

Measured: Potency

Chain of Androgen receptor (Homo sapiens) (P10275 whole entry, looked up): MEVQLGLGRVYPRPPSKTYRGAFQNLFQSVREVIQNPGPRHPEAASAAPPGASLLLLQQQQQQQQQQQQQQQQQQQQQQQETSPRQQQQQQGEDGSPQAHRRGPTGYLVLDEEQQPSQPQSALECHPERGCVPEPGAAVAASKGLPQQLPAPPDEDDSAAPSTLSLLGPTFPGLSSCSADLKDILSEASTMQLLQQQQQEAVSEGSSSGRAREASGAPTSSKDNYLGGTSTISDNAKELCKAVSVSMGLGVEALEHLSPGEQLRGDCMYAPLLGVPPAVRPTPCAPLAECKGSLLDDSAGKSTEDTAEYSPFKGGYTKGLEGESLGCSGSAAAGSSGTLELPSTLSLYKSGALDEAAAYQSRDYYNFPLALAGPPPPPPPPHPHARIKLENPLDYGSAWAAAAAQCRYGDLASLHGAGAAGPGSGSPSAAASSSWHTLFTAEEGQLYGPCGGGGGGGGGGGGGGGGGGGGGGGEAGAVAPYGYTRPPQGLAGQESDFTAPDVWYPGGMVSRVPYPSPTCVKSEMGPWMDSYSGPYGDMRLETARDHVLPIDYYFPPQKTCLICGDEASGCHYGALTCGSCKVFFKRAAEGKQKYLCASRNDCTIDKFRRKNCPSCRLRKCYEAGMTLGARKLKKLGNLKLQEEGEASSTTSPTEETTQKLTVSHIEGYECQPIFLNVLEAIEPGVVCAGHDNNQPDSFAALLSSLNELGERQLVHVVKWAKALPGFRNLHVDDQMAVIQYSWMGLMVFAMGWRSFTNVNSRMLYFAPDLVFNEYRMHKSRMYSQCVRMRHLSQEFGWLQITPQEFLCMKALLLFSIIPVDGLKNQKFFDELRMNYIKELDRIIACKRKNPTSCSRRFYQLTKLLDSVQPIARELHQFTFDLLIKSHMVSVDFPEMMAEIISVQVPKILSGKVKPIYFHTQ

O=CN(CCO)CCO
inactive: [1] | [2] | [3] | [4] | [5]

CC1=C(C/C=C(\C)CCC[C@H](C)CCC[C@H](C)CCCC(C)C)C(=O)c2ccccc2C1=O
inactive: [1] | [2] | [3] | [6] | [4] | [5]

O=S(=O)(O)c1cccc2ccccc12
inactive: [1] | [2] | [3] | [6] | [5]

CCNS(=O)(=O)c1ccc(C)cc1
inactive: [1] | [2] | [3] | [6] | [4] | [5]

Cc1ccc(C(=O)c2ccc(CC(=O)O)n2C)cc1
inactive: [1] | [2] | [3] | [6] | [7] | [5] | [8]

Cc1ccnc(NS(=O)(=O)c2ccc(N)cc2)n1
inactive: [1] | [2] | [3] | [6] | [4] | [5]

NCCCC[C@H](N[C@@H](CCc1ccccc1)C(=O)O)C(=O)N1CCC[C@H]1C(=O)O
inactive: [1] | [2] | [3] | [6] | [5]

C[C@H]1[C@H](NC(=O)/C(=N/OC(C)(C)C(=O)O)c2csc(N)n2)C(=O)N1S(=O)(=O)O (stereo in doubt)
inactive: [1] | [2] | [3] | [6] | [4] | [5]

C[N+]1(C)[C@@H]2CC(OC(=O)[C@H](CO)c3ccccc3)C[C@H]1[C@@H]1O[C@@H]12 (some centres undefined)
inactive: [1] | [2] | [3] | [6] | [4] | [5]

CC(C#N)(CCC(=O)O)N=NC(C)(C#N)CCC(=O)O (centres undefined)
inactive: [1] | [2] | [3] | [6] | [4] | [5]

NO
inactive: [1] | [2] | [3] | [6] | [4] | [5]

CC(CC=O)CC(C)(C)C (centres undefined)
inactive: [1] | [2] | [3] | [6] | [5]

O=C(O)Cc1csc(-c2ccc(Cl)cc2)n1
inactive: [1] | [2] | [3] | [6] | [9] | [7] | [5] | [8]

COc1ccnc(CS(=O)c2nc3cc(OC(F)F)ccc3[nH]2)c1OC (centres undefined)
inactive: [1] | [2] | [3] | [6] | [4] | [5]

CC(C)(C)OC(=O)c1cccc(N)c1
inactive: [1] | [2] | [3] | [6] | [4] | [5]

Cc1cccc(C)c1NC(=O)CC12CCCN1CCC2
inactive: [1] | [2] | [3] | [6] | [5]

CCOC(=O)COC(=O)c1ccccc1C(=O)OCC
inactive: [1] | [2] | [3] | [6] | [4] | [5]

CC(=O)N1C[C@H](O)C[C@H]1C(=O)O
active: [7] 26.6 µM
inactive: [1] | [2] | [6] | [4] | [9] | [5] | [8]

CCCC(C)C(=O)OCC (centres undefined)
inactive: [1] | [2] | [3] | [4] | [5]

NCCCC(N)(C(=O)O)C(F)F (centres undefined)
inactive: [1] | [2] | [3] | [4] | [5]

CC(C)(C)C(=O)c1ccccc1
inactive: [1] | [2] | [6] | [4] | [5]

CN1CCN(c2cc3c(nn2)Oc2ccccc2N3C)CC1
inactive: [1] | [2] | [6] | [4] | [5]

CCCCN1C=CN(C)C1
inactive: [1] | [2] | [3] | [5]

O=C(O)CC(C(=O)O)S(=O)(=O)O (centres undefined)
inactive: [1] | [4] | [5]
active: [2] 68.6 µM | [3] 61.1 µM

CCCCOCCOC(=O)CCCCCCCCC(=O)OCCOCCCC
inactive: [1] | [2] | [3] | [4] | [5]

CCCCCCC#CC(=O)OC
inactive: [1] | [2] | [3] | [4] | [5]

CCCCCCCCCC[N+](C)(C)[O-]
active: [2] 24.3 µM | [3] 13.7 µM
inactive: [1] | [9] | [7] | [5] | [8]

O=C(O)c1cc(C(=O)O)cc(C(=O)O)c1
inactive: [1] | [2] | [3] | [4] | [5]

CC(=O)c1ccc2ccccc2c1
inactive: [1] | [2] | [6] | [4] | [5]

Nc1ccn([C@@H]2O[C@H](CO)[C@@H](O)[C@@H]2O)c(=O)n1
inactive: [1] | [4] | [5]
active: [2] 0.0611 µM | [3] 0.0433 µM

[K+]
inactive: [1] | [2] | [3] | [4] | [5]

CC(C)NNC(=O)c1ccncc1
inactive: [1] | [2] | [6] | [4] | [9] | [7] | [8]

CC(=O)O[C@@]12CO[C@@H]1C[C@H](O)[C@@]1(C)C(=O)[C@H](O)C3=C(C)[C@@H](OC(=O)[C@H](O)[C@@H](NC(=O)OC(C)(C)C)c4ccccc4)C[C@@](O)([C@@H](OC(=O)c4ccccc4)[C@H]21)C3(C)C
active: [2] 0.0017 µM | [6] 2.7 nM
inactive: [1] | [4] | [7] | [5] | [8]

C=CC(C)(CCC=C(C)C)OC(=O)CC (centres undefined)
inactive: [1] | [2] | [6] | [4] | [5]

CCCCCCCCCCOc1cc2c(=O)c(C(=O)OCC)c[nH]c2cc1OCC
inactive: [1] | [2] | [6] | [4] | [5]

CN1CC(=O)N/C1=N/C(=O)Nc1cccc(Cl)c1
inactive: [1] | [2] | [3] | [5]

CC(=O)Oc1cccc(C)c1
inactive: [1] | [2] | [3] | [4] | [5]

COC(=O)C1=C(C)NC(C)=C(C(=O)OC(C)C)C1c1cccc2nonc12 (centres undefined)
inactive: [1] | [2] | [3] | [9] | [10] | [7] | [5] | [8]

CCOCC(C)O (centres undefined)
inactive: [1] | [2] | [3] | [4] | [5]

O=C1CCCCCCCCCCCCCCO1
inactive: [1] | [2] | [3] | [4] | [5]

COC(=O)Nc1ccc(Cl)c(Cl)c1
inactive: [1] | [2] | [3] | [10] | [7] | [5] | [8]

CC1=NN(c2cc(S(=O)(=O)O)ccc2Cl)C(=O)C1N=Nc1ccccc1 (centres undefined)
active: [5] 61.1 µM
inactive: [1] | [2] | [3] | [4]

CCCCCC(=O)OCCc1ccccc1
inactive: [1] | [2] | [6] | [4] | [5]

CCN(Cc1ccccc1)c1ccccc1
inactive: [1] | [2] | [6] | [4] | [9] | [10] | [7] | [5] | [8]

CCN1C=CN(C)C1C (centres undefined)
inactive: [1] | [2] | [3] | [4] | [5]

CCCCCCCCCCCCCCCCCCO
inactive: [1] | [2] | [6] | [4] | [5]

O=C1NC(=O)C2CC=CCC12 (centres undefined)
inactive: [1] | [2] | [6] | [4] | [5]

C[N+](C)(C)CCCCCCCCCC[N+](C)(C)C
inactive: [1] | [2] | [3] | [4] | [5]

CNCCO
inactive: [1] | [2] | [3] | [5]

CN(C)CCCN(C)CCCN(C)C
inactive: [1] | [2] | [6] | [4] | [5]

COc1cccc(OC)c1C(=O)N[C@@H]1C(=O)N2[C@@H]1SC(C)(C)[C@@H]2C(=O)O
inactive: [1] | [2] | [3] | [5]

C1CCC2=NCCCN2CC1
inactive: [1] | [2] | [3] | [5]

CO[Si](C)(OC)c1ccccc1
inactive: [1] | [2] | [3] | [5]

O=S(=O)(O)c1cccc(S(=O)(=O)O)c1
inactive: [9]

Cc1nc2ccc(CN(C)c3ccc(C(=O)N[C@@H](CCC(=O)O)C(=O)O)s3)cc2c(=O)[nH]1
inactive: [9] | [10]

CNC(=O)Nc1ccc(Cl)c(Cl)c1
inactive: [10]

CC(C)(C)c1ccc(-c2ccc(C(C)(C)C)cc2)cc1
inactive: [1] | [6] | [9] | [10] | [7] | [5] | [8]

CC(C)(N)C#N
inactive: [2] | [3] | [6] | [4] | [5]

Cc1ncc([C@@H](CCCCCCc2ccc3c(n2)NCCC3)CC(=O)O)cn1
inactive: [1] | [2] | [5]

CCCCCCCC1CCCC1=O (centres undefined)
inactive: [2] | [3] | [6] | [4] | [9] | [10] | [7] | [5] | [8]

CCCC[N+](C)(CCCC)CCCC
inactive: [1] | [3] | [4] | [5]

O=C(O)c1cn(C2CC2)c2cc(N3CCNCC3)c(F)cc2c1=O
inactive: [1] | [5]

C=CC(=O)OCCCl
inactive: [1] | [4] | [5]

NC(N)=NCCN1CCCCCCC1
inactive: [1] | [5]

CCCCOC(=O)CCC(C)=O
inactive: [1] | [4] | [5]
active: [3] 68.6 µM

c1ccc(CCc2ccccc2)cc1
inactive: [1] | [6] | [4] | [5]
